Results as given in PubChem BioAssay.
The source made the active and inactive calls.

Experiment: FRG1 promoter luciferase signal modulators, primary screen, FRG1 inhibition for FSHD, cell-based, C2C12 myotubes, firefly/Renilla luciferase, luminescence (AID 1084)
Details: higher = more signal, called active from +8 up or from −8 down

| Compound | z-score |
| --- | --- |
| COc1ccc(CN(C2=CC[C@@]3(C(N)=O)C(=O)C(Cl)=C(Cl)C(=O)[C@@]3(C#N)C2)S(=O)(=O)c2ccc(Br)cc2)cc1 | -0.991 (inactive) |
| COC(=O)c1cn(C[C@@H](Cc2ccccc2)NC(=O)N[C@H](CO)CCc2oc(C(C)=O)c(C(=O)OC)c2C(=O)OC)nn1 | -0.776 (inactive) |
| CCOC(=O)C[C@H]1[C@H](OC(=O)c2cc3ccccc3oc2=O)[C@@H](NC(=O)c2ccc(-c3ccccc3)cc2)c2cc(OCCCO)ccc2N1C(=O)c1ccccc1 | 0.335 (inactive) |
| COC(=O)[C@@]1(Cc2ccc(OC)cc2)[C@H]2c3cc(C(=O)N(C)C)n(C[C@H](O)CO)c3C[C@H]2CN1C(=O)c1ccccc1 | 1.55 (inactive) |
| CC(C)[Si](C#C[Si](C(C)C)(C(C)C)C(C)C)(O[C@H](C)c1cn([C@H](CO)Cc2ccccc2)nn1)C(C)C | -1.06 (inactive) |
| CCOC(=O)C1=CC[C@@H](c2ccccc2C(F)(F)F)N(S(=O)(=O)c2ccc(C)cc2)[C@H]1c1ccc(C#N)cc1 | 0.852 (inactive) |
| C[N+](C)(C)CCCC[C@@H]1NC(=O)[C@H]2C[C@@H](C(=O)NCCCCCCN)[C@@H](c3ccc(O)cc3)N2C1=O | -0.194 (inactive) |
| CC(C)N1CC=CC23O[C@@H]4C=CCOC(=O)[C@@H]4[C@H]2C(=O)N(CCCO)[C@@H]3C1=O (stereo partly drawn) | -0.385 (inactive) |

Experiment: binders of probe aFST on microarray, primary screen, stem cell growth factor project, biochemical, small-molecule microarray, fluorescence 635/667 (AID 1086);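 note: score merges 667 nm fluorescence with signal-to-noise of each printed compound spot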
Details: higher = more signal

| Compound | composite z-score |
| --- | --- |
| COC(=O)C(CC#Cc1ccc2c(c1)[C@]1(C(=O)N2)[C@H](C(=O)N2CCN(c3ncccn3)CC2)[C@H]2C(=O)O[C@H](c3ccccc3)[C@H](c3ccccc3)N2[C@@H]1c1ccc(OCCO)cc1)C(=O)OC | 0.38 |
| COCCOC(=O)N1C(=O)[C@@]2(c3cc(C#CC4=CCCCC4)ccc31)[C@H](c1ccccc1OCCO)N1[C@H](c3ccccc3)[C@H](c3ccccc3)OC(=O)[C@H]1[C@@H]2C(=O)N1CCCCCCC1 | 0.497 |
| CCOC(=O)C[C@H]1[C@H](OC(=O)c2ccc(C(=O)c3ccccc3)cc2)[C@@H](NC(=O)Cc2ccc(OC)cc2)c2cc(OCCCO)ccc2N1C(=O)c1ccccc1 | 0.518 |
| C=CC[C@@]1(C(=O)N2CCOCC2)N=C(c2ccc(OCCCO)cc2)O[C@@H]1c1ccccc1CN=[N+]=[N-] | 1.17 |
| NC(=O)NCC#Cc1ccc2c(c1)[C@]1(C(=O)N2)[C@H](C(=O)NC[C@H](O)c2ccccc2)[C@H]2C(=O)O[C@H](c3ccccc3)[C@H](c3ccccc3)N2[C@@H]1c1ccc(OCCO)cc1 | 0.0377 |
| C=C(COC)/C(=C/C[C@H](OC(=O)c1ccncc1)c1ccccc1OCCO)c1cnc2ccccc2c1 | 1.07 |
| [N-]=[N+]=Nc1ccccc1C[C@]1(C(N)=O)N=C(c2ccc(OCCCO)cc2)O[C@H]1c1ccccc1N=[N+]=[N-] | 0.359 |
| CN1C(=O)C2C=CC(C(O)c3ccccn3)N(N(c3ccccc3)c3ccccc3)C2C1=O (stereo not drawn) | 0.613 |
| NCCCCCCNC(=O)[C@@H]1C[C@@H]2C(=O)N[C@@H](CCCCN)C(=O)N2[C@@H]1c1cccc(OCCO)c1 | -0.175 |
| O=C1N(Cc2ccccc2)c2ccccc2[C@@H]2OC(c3ccc(OCCCO)cc3)=N[C@]12Cc1ccccc1 | 0.191 |
| CCCCCCCCCCC(O)C1C=CC2C(=O)N(C)C(=O)C2N1NC(=O)OC(C)(C)C (stereo not drawn) | 0.0478 |
| OCCCC1=CC(c2ccc(CN3CCCC3)cc2)N(Cc2sc3ccccc3c2Cl)CC1 (stereo not drawn) | 0.0562 |
| [N-]=[N+]=Nc1ccccc1[C@@H]1OC(c2ccc(OCCCO)cc2)=N[C@]1(Cc1ccccc1)C(=O)NCC(O)CO (stereo partly drawn) | 1.25 |
| C=CCC(OC(C)=O)[C@@H]1[C@@H](N(Cc2cc3ccccc3o2)C(=O)c2ccc(-c3ccccc3)cc2)c2cc(OCCCO)ccc2N1C(=O)c1ccc2ccccc2c1 (stereo partly drawn) | 0.679 |
| Cc1cc(C)c(C(O)C2C=CC3C(=O)N(c4ccccc4)C(=O)C3N2Nc2ccc(C(C)C)cc2)c(C)c1 (stereo not drawn) | 1.37 |
| COc1cc(OC)c(C(O)C2C=CC3C(=O)N(c4ccccc4)C(=O)C3N2Nc2ccccc2)cc1Br (stereo not drawn) | 0.558 |
| CO[C@H]1O[C@H](CO)[C@@H](OC(=O)Nc2ccccc2-c2ccccc2)[C@H](OC(=O)Nc2ccc3c(c2)OCO3)[C@H]1OC(=O)Nc1ccc2c(c1)OCO2 | 0.601 |
| CC1CC/C=C\[C@H]2OC34C=CCN(c5ccc(Cl)cc5)C(=O)[C@H]3N(CCCCCO)C(=O)[C@]4(C)C2C(=O)O1 (stereo partly drawn) | -0.999 |

| Compound | composite z-score |
| --- | --- |
| CC(C)N1C(=O)c2ccccc2[C@@H](C(=O)NC2CC2)[C@@H]1c1ccc(CO)cc1 | -0.593 |
| COCCCNC(=O)[C@@]1(Cc2ccccc2CN=[N+]=[N-])N=C(c2ccc(OCCCO)cc2)O[C@H]1c1ccccc1 | 1.82 |
| COc1ccc([Si](C)(C)[C@@H]2[C@@H](CCO)O[C@]3(C(=O)N(Cc4ccc(N5CCCCC5=O)cc4)c4ccccc43)[C@H]2C)cc1 | 0.203 |
| C=C(/C(=C/C[C@@H](OC(C)=O)c1cccc(OCCO)c1)c1cc(C(=O)OC)ccc1OC)C(C)C | 0.313 |
| C=C(COC)C(=O)CC[C@@H](OC(=O)c1cccnc1)c1ccc(OCCO)cc1 | 0.343 |
| CN(C)c1ccc(C(O)C2C=CC3C(=O)N(c4ccccc4)C(=O)C3N2Nc2ccc([N+](=O)[O-])cc2)cc1 (stereo not drawn) | 1.63 |
| C=C[C@@H](COC(C)=O)N(C(=O)OC(C)(C)C)S(=O)(=O)c1ccc(Br)cc1 | 0.157 |
| CCCC[C@@H](O)C1=C(COc2ccccc2)C[C@H]2C(=O)N(C)C(=O)[C@H]2[C@H]1CO | -0.346 |
| COC(=O)c1ccc([C@H](NC(=O)c2ccco2)[C@]2(C)C[C@H]2C2CCCCC2)cc1 | 0.488 |
| COc1ccc(CN(C2=CC[C@@]3(C(N)=O)C(=O)C(Cl)=C(Cl)C(=O)[C@@]3(C#N)C2)S(=O)(=O)c2ccc(Br)cc2)cc1 | 0.343 |
| COC(=O)c1cn(C[C@@H](Cc2ccccc2)NC(=O)N[C@H](CO)CCc2oc(C(C)=O)c(C(=O)OC)c2C(=O)OC)nn1 | 0.232 |
| CCOC(=O)C[C@H]1[C@H](OC(=O)c2cc3ccccc3oc2=O)[C@@H](NC(=O)c2ccc(-c3ccccc3)cc2)c2cc(OCCCO)ccc2N1C(=O)c1ccccc1 | 0.497 |
| COC(=O)[C@@]1(Cc2ccc(OC)cc2)[C@H]2c3cc(C(=O)N(C)C)n(C[C@H](O)CO)c3C[C@H]2CN1C(=O)c1ccccc1 | 1.73 |
| CC(C)[Si](C#C[Si](C(C)C)(C(C)C)C(C)C)(O[C@H](C)c1cn([C@H](CO)Cc2ccccc2)nn1)C(C)C | 0.513 |
| CCOC(=O)C1=CC[C@@H](c2ccccc2C(F)(F)F)N(S(=O)(=O)c2ccc(C)cc2)[C@H]1c1ccc(C#N)cc1 | 1.11 |
| C[N+](C)(C)CCCC[C@@H]1NC(=O)[C@H]2C[C@@H](C(=O)NCCCCCCN)[C@@H](c3ccc(O)cc3)N2C1=O | 0.901 |
| CC(C)N1CC=CC23O[C@@H]4C=CCOC(=O)[C@@H]4[C@H]2C(=O)N(CCCO)[C@@H]3C1=O (stereo partly drawn) | -0.436 |
